The values that follow come from PubChem BioAssay (NCATS).

Experiment [1] in a line: qHTS for Inhibitors of the Functional Ribonucleoprotein Complex (vRNP) of Lassa (LASV) Arenavirus: LASV Primary Screen - GLuc reporter signal (AID 1347082). Further: nearly all actives have a fitted effect of over 60% in size.
Experiment [2] is described as follows: qHTS for Inhibitors of the Functional Ribonucleoprotein Complex (vRNP) of Lassa (LASV) Arenavirus: Viability assay - alamar blue signal for LASV Primary Screen (AID 1347083). Further: nearly all actives have a fitted effect of over 80% in size.

Results filed as inconclusive are left out. Calls of active or inactive are those of the source. The call rests on the fitted dose curve; tested in HEK293 reporter line.
Potency means the concentration at half of the fitted maximal effect.

As for `O=C(N[C@@H](COc1ccc2[nH]c(=O)[nH]c2c1)c1ccccc1)c1cccn(Cc2ccc(F)c(F)c2)c1=O`, the Potency entry in experiment [1] and in experiment [2] was “inactive” in each case.

On to `CC(C[N+](C)(C)C)OC(N)=O` (stereo not given), for which the Potency result in experiment [1] and in experiment [2] was “inactive” throughout.

`CC(=O)NCCC(=O)N[C@@H](CCC(N)=O)C(=O)N[C@@H](CO)C(=O)N[C@@H](CCC(N)=O)C(=O)N[C@@H](CCC(N)=O)C(=O)N[C@H](C(=O)N[C@@H](Cc1ccccc1)C(=O)N[C@]1(C)CCCCCCC=CCCC[C@@](C)(C(=O)N[C@@H](CCC(N)=O)C(=O)N[C@@H](CC(N)=O)C(N)=O)NC(=O)[C@H](CC(C)C)NC(=O)[C@H](CC(C)C)NC(=O)[C@@H](CCCNC(=N)N)NC(=O)[C@H](Cc2c[nH]c3ccccc23)NC(=O)[C@H](CC(C)C)NC(=O)[C@H](CC(N)=O)NC1=O)[C@H](C)O`: the Potency entry in experiment [1] and in experiment [2] was “inactive” in each case.

On to `O=c1cc(CN2CCOCC2)occ1OCCCCCSc1ccnc2cc(C(F)(F)F)ccc12`, for which the Potency in experiment [1] was 21.7 µM (active); in experiment [2], 1.93 µM (active).

Regarding `CCN1CCc2nc(N)oc2CC1`, the Potency result in experiment [1] and in experiment [2] was “inactive” each time.

As to `O=C(O)c1ccccn1`, the Potency entry in experiment [1] and in experiment [2] was “inactive” in each case.

Take `C1Cc2[nH]nc(-c3nn[nH]n3)c2C1`: the Potency result in experiment [1] and in experiment [2] was “inactive” each time.

Turning to `O=C1CCCC2=C1C(c1[nH]ncc1Cl)N=C(Nc1nc3ccccc3o1)N2` (stereo not given), the Potency result in experiment [1] and in experiment [2] was “inactive” in each case.

As for `COc1ccc2c(c1)c1c3n2CCN(C)C3=NCC1`, the Potency entry in experiment [1] and in experiment [2] was “inactive” each time.

For `CC(C)OC(=O)c1cc(C(=O)OC(C)C)cc([N+](=O)[O-])c1`, the Potency result in experiment [1] and in experiment [2] was “inactive” throughout.

For `CC[C@H](CO)Nc1nc(NCc2ccccc2)c2ncn(C(C)C)c2n1`, the Potency entry in experiment [1] is “inactive”. Further, the Potency in experiment [2] was 15.3 µM (active).

In the case of `CCN1CCN(c2cc3c(cc2F)c(=O)c(C(=O)O)cn3C2CC2)CC1`, the Potency result in experiment [1] and in experiment [2] was “inactive” throughout.

Take `CCC[C@H](NC(=O)C(C#N)=Cc1cccc(Br)n1)c1ccccc1`: the Potency entry in experiment [1] is “inactive”. The Potency in experiment [2] is 34.3 µM (active).

Take `CC[N+](C)(CC)CCOC(=O)C(O)(c1ccccc1)C1CCCCC1` (stereo not given): the Potency entry in experiment [1] and in experiment [2] was “inactive” each time.

On to `CN(C)c1ccc(C2Nc3ccc4ccccc4c3C3=C2C(=O)CC(C)(C)C3)cc1Br` (stereo not given), for which the Potency entry in experiment [1] and in experiment [2] was “inactive” in each case.

With `COc1cccc(OC)c1-c1cc(C(=O)NC2(C(=O)O)C3CC4CC(C3)CC2C4)nn1-c1ccnc2cc(Cl)ccc12` (stereo not given), the Potency result in experiment [1] and in experiment [2] was “inactive” each time.

As for `CCOC(=O)[C@@H](N)CCC(=O)N[C@@H](CSCc1ccccc1)C(=O)N[C@@H](C(=O)OCC)c1ccccc1`, the Potency result in experiment [1] and in experiment [2] was “inactive” in each case.

In the case of `COC(=O)[C@]12CCC(C)(C)C[C@@H]1[C@@H]1C(=O)C=C3[C@@]4(C)C=C(C#N)C(=O)C(C)(C)[C@@H]4CC[C@@]3(C)[C@]1(C)CC2`, the Potency was 4.85 µM (active) in experiment [1] and 3.43 µM (active) in experiment [2].

`CC(C)c1ccccc1Cc1cc(C(=O)Nc2ccc(S(=O)(=O)c3ccccc3C(C)(C)C)cc2)c(O)c(O)c1O`: the Potency was 21.7 µM (active) in experiment [1] and 19.3 µM (active) in experiment [2].

As for `COc1cc(Oc2ccnc3cc(OC)c(OC)cc23)ccc1NC(=O)NC(C)c1nccs1` (stereo not given), the Potency result in experiment [1] and in experiment [2] was “inactive” each time.

Regarding `O=C(Nc1ccc(OC(F)(F)F)cc1)c1sccc1NCc1ccnc2ccccc12`, the Potency entry in experiment [1] and in experiment [2] was “inactive” throughout.

Take `NCCS`: the Potency entry in experiment [1] and in experiment [2] was “inactive” each time.

Regarding `C[C@@H]1CN(c2c(F)c(N)c3c(=O)c(C(=O)O)cn(C4CC4)c3c2F)C[C@H](C)N1`, the Potency entry in experiment [1] and in experiment [2] was “inactive” throughout.

`O=c1[nH]c(-c2ccc(C(F)(F)F)cc2)nc2c1CSCC2`: the Potency result in experiment [1] and in experiment [2] was “inactive” in each case.

As to `O=C(Nc1cccc(C2=NCCN2)c1)Nc1cccc(C2=NCCN2)c1`, the Potency result in experiment [1] and in experiment [2] was “inactive” throughout.

`O=C(NOC[C@H](O)CO)c1ccc(F)c(F)c1Nc1ccc(I)cc1F`: the Potency result in experiment [1] and in experiment [2] was “inactive” throughout.

Regarding `Cc1ccc(C(=O)Nc2cccc(C(F)(F)F)c2)cc1-c1ccc2nc(NCCN3CCOCC3)ncc2c1`, the Potency in experiment [1] is 10.9 µM (active); in experiment [2] it was 13.7 µM (active).

With `CCCCCCCCCCCCCC(=O)N[C@H](CO)[C@H](O)c1ccc([N+](=O)[O-])cc1`, the Potency entry in experiment [1] and in experiment [2] was “inactive” in each case.

In the case of `CN(C)CCCN=c1c2ccccc2n(C)c2[nH]c(=O)n(C)c(=O)c12`, the Potency result in experiment [1] was “inactive”. In addition, in experiment [2], the Potency is 19.3 µM (active).

As for `Nc1nnnn1-c1ccccc1`, the Potency result in experiment [1] and in experiment [2] was “inactive” throughout.

In the case of `OCCCc1ccccc1`, the Potency entry in experiment [1] and in experiment [2] was “inactive” in each case.

Regarding `Cc1ccccc1N=Nc1ccc(N=Nc2c(O)ccc3ccccc23)c(C)c1`, the Potency entry in experiment [1] and in experiment [2] was “inactive” in each case.

In the case of `C=C1C(=CC=C2CCC[C@]3(C)[C@@H]([C@H](C)C=C[C@H](C)C(C)C)CC[C@@H]23)C[C@@H](O)C[C@@H]1O`, the Potency result in experiment [1] is “inactive”. In addition, the Potency in experiment [2] was 13.7 µM (active).

`Clc1ccccc1C(c1ccccc1)(c1ccccc1)n1cccn1`: the Potency entry in experiment [1] and in experiment [2] was “inactive” each time.

With `S=c1[nH]c2ccccc2s1`, the Potency result in experiment [1] and in experiment [2] was “inactive” in each case.

On to `COc1ncnc(NS(=O)(=O)c2ccc(N)cc2)c1OC`, for which the Potency result in experiment [1] and in experiment [2] was “inactive” in each case.

Take `CC(=O)Oc1cccc(C)c1`: the Potency entry in experiment [1] and in experiment [2] was “inactive” in each case.

`N#Cc1c(O)c2c(-c3ccc(-c4ccccc4O)cc3)csc2[nH]c1=O`: the Potency entry in experiment [1] and in experiment [2] was “inactive” each time.

Turning to `O=C(O)Cc1ccccc1Oc1ccc(Cl)cc1Cl`, the Potency entry in experiment [1] and in experiment [2] was “inactive” in each case.

For `O=C(O)CCC1CCC(c2cc(F)ccc2F)(S(=O)(=O)c2ccc(Cl)cc2)CC1` (stereo not given), the Potency entry in experiment [1] and in experiment [2] was “inactive” each time.
